Shown are actives, neighbours in structure and some others; about 2.9% of the full set was active somewhere.
DRD3 agonist: D3 dopamine receptor (human) agonism. D3R DiscoveRx beta-arrestin cells, luminescence, 90 min. max activation, %. actives 0.58% (n = 410,000). AID 652048; in the data active = max activation above about 30%; note: 0% is about no effect
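Agonist mode: compounds and dopamine controls were applied to plated cells for 90 min at 37 degrees C after an overnight attachment at 1500 cells/well. Luminescent read-out followed 30 - 60 minutes at room temperature with DiscoveRx detection reagent.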
TRPML1 inh: human mucolipin-1 channel inhibition; TRPML1-inducible cells, Ca2+ dye fluorescence, FDSS; stronger effect = lower value; inhibition of EC80 agonist-evoked calcium signal; activity change, negative = inhibition, % (concentration not given with the values); actives 0.02% (n = 390,000); Q9GZU1; in the data active = activity change below about -50%; inconclusive = between about -30% and that limit;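 note: stimulus is agonist 54-4 at its EC80 concentration; % is set by controls: 0 for no effect and ±100 for the full control effect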
Target sequence (Q9GZU1 whole entry, looked up): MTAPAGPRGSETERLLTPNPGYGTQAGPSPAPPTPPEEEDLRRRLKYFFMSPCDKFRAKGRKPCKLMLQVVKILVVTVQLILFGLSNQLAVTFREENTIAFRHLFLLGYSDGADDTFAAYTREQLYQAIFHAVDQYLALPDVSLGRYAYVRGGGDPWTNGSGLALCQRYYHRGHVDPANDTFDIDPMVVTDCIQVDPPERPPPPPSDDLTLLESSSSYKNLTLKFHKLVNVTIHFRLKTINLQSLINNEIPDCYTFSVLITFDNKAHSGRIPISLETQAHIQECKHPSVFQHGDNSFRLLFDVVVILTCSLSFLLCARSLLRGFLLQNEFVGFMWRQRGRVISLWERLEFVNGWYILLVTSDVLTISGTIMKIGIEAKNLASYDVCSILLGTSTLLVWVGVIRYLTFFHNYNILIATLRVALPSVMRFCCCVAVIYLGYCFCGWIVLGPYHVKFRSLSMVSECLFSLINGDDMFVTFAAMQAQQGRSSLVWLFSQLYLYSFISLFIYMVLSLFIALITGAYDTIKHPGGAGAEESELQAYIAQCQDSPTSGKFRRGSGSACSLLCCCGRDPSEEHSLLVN
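Calcium fluorescence in TRPML1-DL cells induced overnight with Tet: a 110 s read after compound pin addition, then a 110 s antagonist read after challenge with 54-4 at 4 uM final (EC80).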
DRD3 antagonist: antagonists of human D3 dopamine receptor | actives 2.5% (n = 360,000) | D3R cells, DiscoveRx beta-arrestin luminescence, antagonist mode; stronger effect = lower value | AID 652054 | P35462 | max response, negative = inhibition, %; in the data active = max response below about -50%; inconclusive = no clear call, values can overlap the other calls; note: % is set by controls: 0 for no effect and ±100 for the full control effect
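Cells expressing the human receptor were seeded at 1500 cells/well, incubated overnight at 37 degrees C in 5% CO2, then exposed to library compounds with dopamine controls for 90 minutes at 37 degrees C before luminescent detection.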
TRPML1 agonist: agonists of human TRPML1 channel; actives 0.12% (n = 410,000); activation, % (test concentration not listed); TRPML1-expressing cells, Ca2+ dye fluorescence, FDSS; Q9GZU1; in the data active = activation above about 50%; inconclusive = mostly about 30% to 49%; note: 0% is about no effect
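Kinetic FDSS Ca2+ read in Tet-induced TRPML1-DL cells (ABD Ca8 dye plus quencher, 45-90 min RT loading): baseline, then compound, then 110 s agonist window; EC80 agonist 54-4 at 4uM final added afterwards for a 110 s antagonist window.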
* hit, by the source's call; ? = inconclusive; nt = no result shown.

SMILES	DRD3 agonist	TRPML1 inh	DRD3 antagonist	TRPML1 agonist
CCOC(=O)C1CCN(Cc2cc(C(C)C)c(O)c(C(C)C)c2)CC1	-15	4	-69*	0
COc1ccc(CN2CC(COCc3ccccc3)Oc3ccccc3S2(=O)=O)cc1 (configuration not stated)	41*	48	0	4
O=C(Nc1ccccc1F)N(CCCN1CCOCC1)Cc1cc2cc3c(cc2[nH]c1=O)OCCO3	2	0	-55*	0
COc1cc(C(=O)NCCC2=CCCCC2)cc(OC)c1OC	-8	-3	-62*	0
COc1[nH]c2ccc(F)cc2c1C(=O)OCC1CCN(CCNS(C)(=O)=O)CC1	-74	-28	-55*	0
Cn1c(=O)c2c(-c3ccccc3Cl)n(-c3cc(Cl)ccc3O)cc2n(C)c1=O	-7	33	nt	0
COC(=O)C1=C[C@@H](C(=O)OC)[C@@H]2C3=C(C(=O)[C@@]2(C)NC(=O)c2ccccc2)[C@H](C)[C@@H]2C(=O)N(c4ccccc4)C(=O)[C@@H]2[C@@H]3C1	nt	-16	nt	0
COc1cccc(C#Cc2c(C=O)n(C)c3ccccc23)c1	56*	15	69	1
O=C(Nc1ccc(F)cc1C(F)(F)F)C1CCN(c2ncccn2)CC1	4	-3	nt	-1
O=C(NCCCN1CCCC1)C1CCC(=O)N1C1CCCCC1 (configuration not stated)	1	0	-12	0
S=C(NCc1ccco1)NCC(c1ccco1)N1CCCCC1 (configuration not stated)	0	-12	-66*	-1
COc1ccc(-c2nc3c(C#N)c[nH]n3c2NC2CCCC2)cc1	50*	7	nt	0
CC(C)(C)OC(=O)N1CCC(c2c(C(=O)NCc3ccc4c(c3)OCO4)cnn2-c2ccc(F)cc2F)CC1	7	2	nt	5
CC(C)(C)n1ncc2c(=O)n(Cc3ccc(F)c(C(F)(F)F)c3)cnc21	nt	4	nt	1
COc1ccccc1N1CCN(C2CCN(C(=O)COc3ccccc3)CC2)CC1	-22	5	-61*	0
Cc1ccc(S(=O)(=O)NC(CC(C)C)C(=O)NCC(c2ccco2)N2CCCCC2)cc1 (configuration not stated)	-25	-19	-79*	0
Cc1ccsc1CN(C(=O)c1oc2cc(Br)ccc2c1C)C1CCS(=O)(=O)C1 (configuration not stated)	0	27	nt	3
OCCN1CCN(CCCN2c3ccccc3Sc3ccc(Cl)cc32)CC1	-94	9	?	1
Cc1cccc(Cn2cnc3c(nnn3Cc3ccccc3F)c2=O)c1	56*	-15	3	2
COc1ccc(NC(=O)Cn2c(=O)n(-c3cccc(C(F)(F)F)c3)c(=O)c3sccc32)cc1	2	-2	nt	0
Cc1c(Cl)cccc1-n1nnc(-c2nc(-c3ccc4c(c3)OCO4)no2)c1C	0	56	nt	0
C/C(=N\NC(=S)Nc1cccc(C)c1)c1cccc(N)c1	-1	0	-10	0
CCOc1cc(CN2CCN(c3cccc(C(F)(F)F)c3)CC2)ccc1O	-15	-2	-86*	1
O=C1c2cccc3c(N4CCCCC4)ccc(c23)C(=O)N1c1cccc(O)c1	4	-16	11	88*
COc1cc(C2c3cc4c(cc3OC(Nc3ccc(C(=O)O)cc3)C2C)OCO4)cc(OC)c1OC (configuration not stated)	33*	2	112	1
SMILES	DRD3 agonist	TRPML1 inh	DRD3 antagonist	TRPML1 agonist
CN(C)CCn1c2c(c(SCC(=O)Nc3ccc(F)cc3F)nc1=O)CCC2	-18	21	nt	0
COc1ccc(CCNC(=O)c2c(C)noc2C)cc1	0	33	-100*	0
CC(C)(C)c1ccc(OCC(O)CN2CCN(c3ccccn3)CC2)cc1 (configuration not stated)	64*	29	0	3
Cc1ccccc1C(=O)OCc1cc(=O)n2nc(C3CC3)sc2n1	3	1	nt	-1
O=C(c1cccs1)N1CCc2c([nH]c3ccccc23)C1c1ccc(Cl)cc1 (configuration not stated)	-6	8	-53*	-1
COc1ccc(C(=O)NCc2ccccn2)cc1	-5	2	-65*	0
S=C(Nc1ccccc1)N1CCN(Cc2ccccc2)CC1	-8	-2	-2	-1
Cc1c(C(=O)N2CCN(Cc3cccs3)CC2)oc2ccccc12	-24	26	-79*	0
CNc1c(C(=O)O)ccc2c1C(=O)c1ccccc1C2=O	-45	11	-74*	1
CC(=O)/C(C(=N)N1CCN(C(c2ccccc2)c2ccccc2)CC1)=C(\C)O	-11	2	?	3
COC(=O)c1ccc(CN2CCC(CO)(Cc3cccc(OC)c3)CC2)cc1	-9	-5	-80*	1
COc1cc(/C=C2\C=Cc3ccccc32)ccc1N(C)C	nt	nt	nt	-1
Cc1ccc(NC(=O)CNC(C)c2ccccc2)cc1 (configuration not stated)	-11	4	?	-1
c1ccc(CN2CCN(c3nc(-c4ccccc4)nc(-n4ccnc4)n3)CC2)cc1	-39	59	-63*	-1
CC(=O)Oc1ccc(C(=O)Nc2ccccc2C(=O)N2CCCCC2)cc1	-11	18	-57*	1
O=C(Cn1nnc(-c2ccccc2)n1)N/N=C/c1cccc([N+](=O)[O-])c1O	5	4	-9	1
CCCCn1c(N)c(N(CCOC)C(=O)Cn2c(=O)oc3ccccc32)c(=O)[nH]c1=O	95*	9	-5	0
CC(=O)Nc1cc2c(nc1C)nc(C)n2Cc1ccc(Br)cc1	-3	2	-68*	0
CC(C)C1=NN2C(=N)CC(=O)N=C2S1	5	-14	-63*	0
O=C1C2CCCCN2C(=O)N1CCCCN1CCN(c2cccc(Br)c2)CC1 (configuration not stated)	-4	1	-80*	0
COC(=O)c1cc2c(ccn2-c2ccc(F)cc2)n1Cc1ccc(OC)cc1	-5	8	-13	2
CC(=O)Nc1ccc(-n2c(=O)c3ccccc3c3ccccc3c2=O)cc1	-13	2	-88*	0
CCOC(=O)N1CCN(C(=O)CSc2nc3c([nH]c4ccccc43)c(=O)n2CC)CC1	46*	11	27	1
Cc1ccc(S(=O)(=O)Nc2ccc3c(c2)nc(CCN2CCOCC2)n3C)cc1	-7	-26	-3	1
Cc1c(C#N)c(NC(=O)COC(=O)c2cc(Cl)c3c(c2)OCCCO3)n(Cc2ccco2)c1C	nt	nt	nt	-1
CCC1CCC(N2CCN(c3ccccc3F)CC2)CC1 (configuration not stated)	-15	-2	-77*	1
Cc1ccc2c(c1)cc1c(=O)n(CC(=O)NC3CCCCC3)nc(C)n12	2	38	nt	0
CC(=O)c1cccc(NC(=O)COC(=O)c2ccccc2OCc2cccc(Br)c2)c1	nt	nt	nt	0
Cc1c(Cl)cccc1N=Cc1ccc([N+](=O)[O-])s1	-29	1	-51*	0
CCCN1CCN(CCCNC(=O)CCN2C(=O)COc3ccccc32)CC1	-10	5	0	1
